Screening data deposited in PubChem BioAssay by several laboratories.
Most compounds without a hit are left out; they make up all but 3.2% or so of the library.
A3G deaminase: blocks human APOBEC3G single-stranded DNA deamination; Q9HC16; recombinant A3G, ssDNA deamination FAM/TAMRA fluorescence; inhibition, % at 20 µM; 330,000 compounds, 0.28% hits;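 active = inhibition of at least 40% at 20 µM, with no more than 30% in the related APOBEC3A deaminase screen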
Target sequence (Q9HC16 whole entry, looked up): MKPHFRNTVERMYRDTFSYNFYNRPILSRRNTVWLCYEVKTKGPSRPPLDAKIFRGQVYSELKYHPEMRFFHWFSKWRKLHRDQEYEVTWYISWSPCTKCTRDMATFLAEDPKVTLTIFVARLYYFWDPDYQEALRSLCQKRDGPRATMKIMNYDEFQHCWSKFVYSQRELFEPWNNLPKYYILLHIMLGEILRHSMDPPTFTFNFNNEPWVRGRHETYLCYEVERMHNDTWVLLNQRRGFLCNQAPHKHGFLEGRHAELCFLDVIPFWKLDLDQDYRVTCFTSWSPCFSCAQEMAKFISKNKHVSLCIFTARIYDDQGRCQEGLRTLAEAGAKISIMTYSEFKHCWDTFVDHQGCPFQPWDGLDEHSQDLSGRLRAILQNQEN
A3A deaminase: blocks human APOBEC3A ssDNA deamination. recombinant A3A, FAM/TAMRA ssDNA deamination fluorescence. inhibition, % at 20 µM. 330,000 compounds, 0.41% hits;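 active = at least 40% inhibition at 20 µM here, with at most 30% in a related deaminase screen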
Target sequence (P31941 whole entry, looked up): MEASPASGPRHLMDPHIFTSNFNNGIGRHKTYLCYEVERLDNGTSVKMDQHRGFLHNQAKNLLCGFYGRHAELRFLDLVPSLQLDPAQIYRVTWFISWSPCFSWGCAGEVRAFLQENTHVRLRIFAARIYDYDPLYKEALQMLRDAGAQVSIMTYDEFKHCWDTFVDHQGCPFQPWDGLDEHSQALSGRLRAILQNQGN
AHR act: activates the human aryl hydrocarbon receptor | P35869 | AHR-responsive luciferase reporter cells, luminescence | activation, % at 5 µM | 320,000 compounds, 2.5% hits; in the data active = activation above about 47%
NTR1 agonist: activates human neurotensin receptor 1. P30989. NTR1-U2OS beta-arrestin-GFP spot imaging, agonist mode. activation, % at 20 µM. 330,000 compounds, 0.17% hits. AID 493036;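 active = activation at or above 40% of the spot to cytoplasm intensity ratio, with at least 20 cells analyzed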
AHR act cf: human AHR activation, confirmation; shares compounds with AHR act; human cells, AHR-responsive luciferase reporter, luminescence; activation, % at 9 µM; 2,300 compounds, 87% hits; AID 2845; in the data active = activation above about 49%;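 note: HepG2 hepatoma cells carrying a DRE-driven firefly luciferase reporter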
PXR counter: counter-screen for AHR activators: human PXR activators; shares compounds with AHR act; cell-based PXR reporter, luciferase luminescence; activation, % at 11.6 µM; 2,300 compounds, 88% hits; AID 434939; in the data active = activation above about 11%;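 note: human hepatoma DPX-2 cells expressing full-length human PXR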
Large screens that a line does not name were inactive (follow-up assays come after a bar, where shown).

C#CCn1c(O)c(N=NC(=O)CNC(=O)c2cccnc2)c2ccccc21	AHR act 92 | AHR act cf 106 | PXR counter 25
Cc1cc(Nc2ccc(Br)cc2)n2nc(C)nc2n1	AHR act 107 | AHR act cf 88
O=C(Nc1ccccc1C(=O)NCCc1ccccc1)c1ccco1	AHR act 109.8 | AHR act cf 101.9 | PXR counter 41.5
Cc1ccc(NC(=O)NNC(=O)C2CCN(Cc3ccc(F)cc3Cl)CC2)cc1	none
COC(=O)Cc1ccc2sc(-c3ccccc3)nc2c1	none
O=c1c2c(-c3cccs3)csc2ncn1/N=C/c1ccc(OC(F)F)cc1	AHR act 56
C=CCOc1c(Br)cc(/C=N/n2c(CC)n[nH]c2=S)cc1Br	AHR act 68
Cc1ccc2c(c1)NC(=O)CC(c1ccccc1)=N2	none
COc1ccc(CSCC(=O)Nc2ccccc2)cc1[N+](=O)[O-]	none
C/C=C\C(=O)Nc1cccc(C2=NOC3(C2)C[C@H](C(N)=O)N(C(=O)/C=C/CC)C3)c1 (some centres not stated)	none
CCN(C(=O)CN1CCCC(C)C1)c1c(N)n(Cc2ccccc2)c(=O)[nH]c1=O (configuration not stated)	none
C=CCn1c2ccccc2c2nnc(SCN3C(=O)c4ccccc4C3=O)nc21	AHR act 78
CCc1cc(C(=O)OC)c(NC(=O)CSc2nccn2C)s1	none
O=c1nc(N/N=C/c2c[nH]c3ccccc23)cn[nH]1	none
Cc1ncc(CO)c(/C=N/NC(=S)Nc2ccc(Cl)c(Cl)c2)c1O	none
CN(Cc1ccccc1)C1CCCN(C(=O)c2ccc(Cl)s2)C1 (configuration not stated)	none
O=C(Nc1cc(Cl)ccc1-n1cncn1)c1ccc(Br)o1	AHR act 61
Cc1cnc(NC(=O)c2sc3ccccc3c2Cl)s1	none
CCc1ccc(NC(=O)c2sccc2-n2cccc2)cc1	AHR act 102 | AHR act cf 141 | PXR counter 41
S=c1nc(-c2cc(Cl)cc(Cl)c2)[nH][nH]1	none
COc1ccccc1-c1nnc(NC(C)=O)s1	AHR act 82 | AHR act cf 59
COc1ccc(C(=O)Nc2cc(OC)c(NC(=O)c3ccco3)cc2OC)cc1	AHR act 82 | AHR act cf 110
CN(C)C(CNC(=O)c1ccc2c(=O)n(-c3ccccc3F)c(=S)[nH]c2c1)Cc1ccccc1 (configuration not stated)	none
O=C(OCc1cc(=O)n2ccsc2n1)c1ccccc1NCCO	AHR act 79 | AHR act cf 79 | PXR counter inactive
O=C(NCC1CCCO1)C(=O)N/N=C/c1c(F)cccc1Cl (configuration not stated)	none
COCCN(CC(=O)Nc1cc(Cl)ccc1-n1cncn1)Cc1nc2ccccc2c(=O)[nH]1	none
O=C(CSCc1ccccc1)Nc1ccc2c(c1)OCO2	none
Cc1cccc(NC(=O)c2cnc3scc(C)n3c2=O)c1	AHR act 79 | AHR act cf 96 | PXR counter 57
COc1ccc(S(=O)(=O)Nc2ccccc2)cc1	none
CCOc1ccc(/C=N/NC(=O)c2cc3c(OC)cccc3[nH]2)cc1	none
Cc1ccc(O)c(NC(=O)c2ccc3c(c2)C(=O)N(CC(C)C)C3=O)c1	AHR act 73
O=C(Nc1cccc(-c2cn3c(n2)SCC3)c1)c1ccc2ccccc2n1	AHR act 94 | AHR act cf 54 | PXR counter 39
C[C@H](CO)N1C[C@H](C)[C@@H](CN(C)C(=O)Nc2ccc(C(F)(F)F)cc2)Oc2ccc(NC(=O)Cn3cnnn3)cc2C1=O	none
O=C(CN1C(=O)NC2(CCCCCC2)C1=O)NCc1ccccc1Cl	none
Cc1nc2ccccc2c(=O)[nH]1	none
Cc1nn2c(-c3ccc(F)cc3)ccnc2c1Br	AHR act 82 | AHR act cf 109 | PXR counter 25
COc1cc2[nH]c(=S)n(Cc3ccco3)c(=O)c2cc1OC	AHR act 82 | AHR act cf 84 | PXR counter 72
O=C(Nc1cccc(S(=O)(=O)N2CCCC2)c1)c1ccc2c(c1)OCO2	AHR act 88 | AHR act cf 64 | PXR counter 209
Cc1cc(C)cc(C(=O)OCC(=O)NC(=O)NC2CCCC2)c1	none
Cc1cc(-c2ccc(S(=O)(=O)N3CCN(c4cccc(C)c4C)CC3)s2)on1	none
COc1cccc(C(=O)N2CCN(Cc3ccc(OC)cc3OC)CC2)c1	none
O=C(Nc1ccc(Cl)c(Cl)c1)c1ccc(Cl)c(Cl)c1	AHR act 168 | AHR act cf 159 | PXR counter 33
Cc1cc(/C=C2/NC(=O)N(Cc3ccccc3F)C2=O)c(C)n1-c1ccccn1	none
COc1ccc(-c2nn(C)c3sc(C(=O)NCc4ccco4)cc23)cc1OC	AHR act 134.5 | AHR act cf 111.6 | PXR counter 34.9
CCOc1ccccc1NC(=O)Nc1ccc2c(c1)OCO2	AHR act 103 | AHR act cf 115 | PXR counter 97
COC(=O)c1ccc(C)c(NC(=O)CCCN2C(=O)NC(C)(C)C2=O)c1	none
Nc1nc(Nc2ccc(Cl)cc2)nc(NCCO)c1[N+](=O)[O-]	AHR act 111 | AHR act cf 193 | PXR counter 25
O=S(=O)(NCC(c1ccc2c(c1)OCO2)N1CCOCC1)c1ccccc1 (configuration not stated)	none
O=C(Nc1ccc(Cl)c(Cl)c1)Nc1ccc([N+](=O)[O-])cn1	AHR act 91 | AHR act cf 86 | PXR counter inactive
N#C/C(=C1/CCCCCN1)c1nc2ccccc2[nH]1	AHR act 115 | AHR act cf 144 | PXR counter 48
CN(C)CCNc1c2c(nc3nnnn13)CCCC2	none
O=C1c2ccccc2NC(c2ccc3c(c2)OCCO3)N1c1ccc2c(c1)OCCO2 (configuration not stated)	none
N#Cc1ccc(C(=O)NNC(=O)c2cccc(S(=O)(=O)N3CCOCC3)c2)cc1	none
O=C(Nc1ccc(Br)cc1)c1cccc(N2C(=O)C3CCCCC3C2=O)c1 (configuration not stated)	AHR act 114.0 | AHR act cf inactive | PXR counter 17.8
CNC(=S)N/N=C1\C(=O)c2cccc3cccc1c23	AHR act 90 | AHR act cf 114 | PXR counter 39
Cc1ccsc1/C=N/n1c(-c2ccccc2)n[nH]c1=S	AHR act 80 | AHR act cf 68 | PXR counter 46
Cc1ccc2c(c1)N=C(c1ccc(Cl)cc1)CO2	AHR act 135 | AHR act cf 108 | PXR counter 31
Clc1ccc(C2=Nc3cc(Cl)ccc3OC2)cc1	AHR act 104 | AHR act cf 129 | PXR counter inactive
COc1ccc(CN2CCNC(=O)C2CC(=O)N(C)Cc2nonc2C)c(F)c1 (configuration not stated)	none
